Most compounds without a hit are left out; they make up all but 1.8% or so of the library.
GLP1R inv ag: qHTS of GLP-1 Receptor Inverse Agonists (Inhibition Mode) | Glucagon-like peptide 1 receptor (Homo sapiens), P43220 | HEK293 GLP-1R CRE-luciferase, luminescence, 24 h; GLP-1R form is constitutively active | Potency, µM (titrated, usually from 38.3 µM), inactives show top-dose activity change, negative = inhibition, usual class: inhibitors | 410,000 compounds, 1.6% hits | AID 624417, 2012; also: % is scaled to controls: 0 for no effect and ±100 for the full control effect; nearly all actives have a fitted effect of over 55% in size
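Stable HEK293 clone (constitutively active GLP-1R + cAMP-response luciferase); 200 cells/uL plated, 12 h pre-culture, compound 24 hr, 37 deg C/5% CO2; detection reagent 12 min RT; luminescence.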
Pin1 inhibitor: qHTS Assay to Find Inhibitors of Pin1. Peptidyl-prolyl cis-trans isomerase NIMA-interacting 1 (Homo sapiens), Q13526. Pin1 FP peptide displacement, HiFluor488, 10 min. Potency, µM (doses to about 115 µM), inactives show top-dose activity, negative = inhibition, hits mostly inhibitors. 390,000 compounds, 0.009% hits. AID 504891, 2011; active = well fitted inhibition curve with a large enough effect in the polarisation, with a control signal flat, not every such curve was filed as active; inconclusive = small, poorly fitted or top-dose-only effect, or effect the other way, or a change in a side signal; inactive = no such curve, though single readings can be large or run the other way; the % refers to the polarisation; also: % is scaled to controls: 0 for no effect and ±100 for the full control effect
Target sequence (Q13526 whole entry, looked up): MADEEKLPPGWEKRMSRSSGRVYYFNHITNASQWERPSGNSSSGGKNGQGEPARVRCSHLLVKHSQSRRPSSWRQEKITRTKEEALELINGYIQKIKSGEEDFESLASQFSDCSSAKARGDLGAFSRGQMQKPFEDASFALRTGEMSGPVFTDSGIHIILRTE
Tb PGK inh: qHTS Assay to Find Inhibitors of Phosphoglycerate Kinase; Phosphoglycerate kinase, glycosomal (Trypanosoma brucei brucei), P07378; PGK/GAPDH coupled, Kinase-Glo luminescence, 60 min; Potency, µM (series often up to 57.5 µM), without a hit: at the highest dose activity change, negative = inhibition, most hits filed as inhibitors; 380,000 compounds, 0.043% hits; AID 602233, 2012; also: % is scaled to controls: 0 for no effect and ±100 for the full control effect; nearly all actives have a fitted effect of over 60% in size
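Luminescent ATP detection (Kinase-Glo Plus) follows a 60-minute room-temperature incubation, with wells lacking PGK as controls. Buffer: 100 mM TEA (pH 7.6), 5 mM MgCl2, 0.01% Tween-20. Coupling enzyme GAPDH (100 nM final) supplies unstable 1,3-BPG in-well.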
GLP1R ag: qHTS of GLP-1 Receptor Agonists | AID 624172, 2012 | 380,000 compounds, 0.007% hits | Potency, µM (doses to about 45.6 µM), without a hit: top-dose activation, usual class: activators | HEK293 GLP-1R CRE-luciferase, luminescence, 4-6 h; cells express a hypersensitive GLP-1R form; also: % of control where 0% means no effect
GLP1R cytotox: qHTS of GLP-1 Receptor Inverse Agonists: Cytotox Screen. Potency, µM (top dose mostly 38.3 µM), for inactives: at the top dose activity change, negative = inhibition, hits mostly inhibitors. HEK293 cAMP-luciferase reporter cells, luminescence, 24 h. AID 624418, 2012. 410,000 compounds, 0.13% hits;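 also: loss of luciferase light is scored as toxicity; % is scaled to controls: 0 for no effect and ±100 for the full control effect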
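MLSMR compounds, 24 hr on cells at 37 deg C/5% CO2; luminescence after luciferase reagent (12 min RT). Inhibition counted as the undesired cytotoxic outcome.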
Tb PFK inh-1: qHTS Assay to Find Inhibitors of T. brucei phosphofructokinase | 330,000 compounds, 0.17% hits | AID 485367, 2010 | ATP-dependent 6-phosphofructokinase (Trypanosoma brucei brucei), O15648 | T. brucei PFK, ADP-Glo luminescence | Potency, µM (series often up to 57.5 µM), without a hit: top-dose activity, negative = inhibition, usual class: inhibitors;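 also: 0% = uninhibited 1x PFK enzyme wells and -100% = no-enzyme wells; nearly all actives have a fitted effect of over 60% in size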
Target sequence (O15648 whole entry, looked up): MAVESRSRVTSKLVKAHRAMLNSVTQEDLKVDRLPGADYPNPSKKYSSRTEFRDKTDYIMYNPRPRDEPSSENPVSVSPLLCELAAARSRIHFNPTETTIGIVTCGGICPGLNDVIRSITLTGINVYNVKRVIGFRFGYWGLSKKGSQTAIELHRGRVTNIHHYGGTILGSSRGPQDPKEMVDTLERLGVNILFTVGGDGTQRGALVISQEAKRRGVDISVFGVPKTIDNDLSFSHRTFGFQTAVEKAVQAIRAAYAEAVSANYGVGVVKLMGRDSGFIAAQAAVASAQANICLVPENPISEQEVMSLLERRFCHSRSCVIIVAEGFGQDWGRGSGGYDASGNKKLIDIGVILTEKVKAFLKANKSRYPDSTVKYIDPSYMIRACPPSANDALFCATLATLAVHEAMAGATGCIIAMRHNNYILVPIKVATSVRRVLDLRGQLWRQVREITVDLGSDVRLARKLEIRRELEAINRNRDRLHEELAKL
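PFK 1.25 nM, F6P 0.5 mM, ATP 0.1 mM, 0.1 M TEA pH 8.0, 5 mM MgCl2, 0.01% Tween20, 0.1% BSA; 45 min RT. ADP-Glo readout. qHTS titration up to 57 uM; curves fitted, compounds curve-classed.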
Tb PFK KinaseGlo: Tb PFK orthogonal confirmatory assay using ATP depletion (Kinase-Glo Plus) as an alternative measure of Tb PFK activity: Hit Validation. shares compounds with Tb PFK inh-1. Tb PFK enzyme, ATP depletion, Kinase-Glo Plus luminescence. Potency, µM (doses to about 57.5 µM), without a hit: at the top dose inhibition. 1,100 compounds, 47% hits. AID 504636, 2011; calls by dose curve; also: nearly all actives have a fitted effect of over 60% in size
Tb PFK inh-2: Inhibitors of T. brucei phosphofructokinase: Hit Validation | Potency, µM (highest dose often 57.5 µM), for the others: at the top dose activity change, negative = inhibition, actives largely listed as inhibitors | purified T. brucei PFK, ADP-Glo luminescence, 45 min | 1,100 compounds, 41% hits | shares compounds with Tb PFK inh-1;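 also: plate controls were full PFK enzyme control for no effect and no enzyme control for full effect; nearly all actives have a fitted effect of over 60% in size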
Numbers without * were called inactive; i = inactive; ? = inconclusive; · = no result shown; [ ] = dose if it differs, or a comment. Unless noted, calls follow the shape of the dose curve; as a rule, active = well fitted curve in the direction sought with a large enough effect; inconclusive = small, poorly fitted or top-dose-only effect, or another doubt; inactive = no such curve, though single readings can be large; an effect the other way counts as inactive or inconclusive. Potency is read from the fitted curve at half-maximal effect.

SMILES | GLP1R inv ag | Pin1 inhibitor | Tb PGK inh | GLP1R ag | GLP1R cytotox | Tb PFK inh-1 | Tb PFK KinaseGlo | Tb PFK inh-2
Clc1ccc(Cn2cc(Br)cn2)cc1Cl | -11% | -16% | 0% | 0% | 10% | 24µM* | 6µM* | 12µM*
Cc1ccc(NC2=C(NC(=O)c3ccccc3)C(=O)c3ccccc3C2=O)cc1Cl | ? | -4% | i | -16% | ? | ? | ? | 6.7µM*
Cc1cc(CSc2ccccc2)ccc1NC(=O)COc1ccccc1 | ? | 0% | -3% | 0% | -25% | ? | ? | ?
C[C@@H]1O[C@@H](O[C@H]2C[C@@H](O)[C@@]3(CO)[C@H]4[C@H](O)C[C@]5(C)[C@@H](C6=CC(=O)OC6)CC[C@]5(O)[C@H]4CC[C@@]3(O)C2)[C@@H](O)[C@H](O)[C@H]1O | · | · | · | -16% | · | · | · | ·
CC(=O)n1c(Cl)c(NC(=O)CCl)c2ccccc21 | ? | -12% | 2% | 0% | ? | 0% | · | ·
O=C(O)c1ccc[nH]c1=S | 34% | -4% | 0% | 2% | 4% | 1% | · | ·
COc1cc2cc3c(N)c(C(=O)Nc4sc(C)c(C)c4C#N)sc3nc2cc1OC | 3% | ? | · | 4% | -16% | ? | 0% | 16%
O=[N+]([O-])c1ccc(N2CCN(c3cccc(Cl)c3)CC2)cn1 | -31% | -12% | -1% | 14% | -12% | 12µM* | ? | 5.4µM*
CC1CN(S(=O)(=O)c2cc(C(=O)NCc3ccncc3)ccc2Cl)CC(C)O1 (stereo not drawn) | 3% | -7% | -3% | 5% | 4% | ? | ? | ?
CCc1cccc(C)c1NC(=O)COC(=O)CNS(=O)(=O)/C=C/c1ccccc1 | 14% | -4% | -5% | 6% | -4% | ? | ? | 27µM*
Cc1nc(SCC(=O)N2CCOCC2)c2c(=O)n(C)c(=O)n(C)c2n1 | 28% | 0% | 7% | 7% | -2% | 24µM* | 6% | -2%
CC(C)C[C@H]1CN=C(Nc2ccccc2)N1CC1CCC(C(C)(C)C)CC1 (stereo partly drawn) | ? | -2% | -2% | -3% | ? | 0% | · | ·
CC(=O)NS(=O)(=O)c1ccc(NC(=O)c2cccn(Cc3ccc(Cl)cc3)c2=O)cc1 | ? | 3% | -5% | -6% | 7% | · | · | ·
COC(=O)c1cccc(NC(=S)Nc2ccc(Cl)c(Cl)c2)c1 | ? | -1% | ? | 8% | -3% | 12µM* | 27µM* | ?
CCOC(=O)C1(c2ccccc2)CCN(CCC(=O)Nc2ccc(OC)cc2)CC1 | ? | · | 8% | 12% | -22% | · | · | ·
O=C(CSc1ccsc1[N+](=O)[O-])Nc1cc(F)ccc1F | 8% | ? | ? | -2% | -3% | ? | 6.7µM* | ?
COC(=O)C1=C(c2ccc(-c3ccccc3)c(F)c2)C[C@@H]2CC[C@H]1N2C(=O)N1CCC(C)CC1 | ? | -2% | -1% | 10% | 15% | -5% | · | ·
CN(C)CCc1c[nH]c2cccc(OP(=O)(O)O)c12 | · | · | · | 0%[96 µM] | · | · | · | ·
Cc1ccc(Cn2nc(C(=O)Nc3ccc(Br)cc3)cc2C)cc1 | ? | ? | 6% | 20% | -17% | 10% | · | ·
Cc1cccc(C)c1NCc1n[nH]c(=S)n1-c1ccccc1 | 12% | -4% | 4% | 0% | -9% | ? | 3µM* | 7.6µM*
C=CCN1C(=O)/C(=C2/Sc3ccccc3N2CCCS(=O)(=O)O)SC1=S | 3% | ? | -19% | 3% | -9% | ? | -29% | ?
N/C(Cc1ccc(Cl)c(Cl)c1)=N\OC(=O)c1cccs1 | 0% | -11% | -1% | -15% | 1% | ? | 11µM* | ?
CCOc1ccc(C(c2c(C)[nH][nH]c2=O)c2c(C)[nH][nH]c2=O)cc1OC | 4% | 3% | 1% | -11% | -10% | ? | ? | -29%
Cc1nc([N+](=O)[O-])c(Br)n1Cc1ccc(Cl)c(Cl)c1 | 10µM* | 3% | i | 1% | 10µM* | 21µM* | ? | ?
CCC(=O)Nc1ccc(F)c(Cl)c1 | 6% | 4% | 0% | 0% | -13% | 30µM* | ? | ?
SMILES | GLP1R inv ag | Pin1 inhibitor | Tb PGK inh | GLP1R ag | GLP1R cytotox | Tb PFK inh-1 | Tb PFK KinaseGlo | Tb PFK inh-2
Cc1ccc(-n2c(N)c(C(=O)N3CCN(C)CC3)sc2=S)cc1 | 0% | -3% | -7% | -2% | -3% | 13µM* | 3.8µM* | 9.5µM*
CCOc1ccc(/C=C/c2nc(C#N)c(NCc3ccccc3)o2)cc1 | ? | -1% | · | · | -31% | · | · | ·
OC1(c2ccc(Cl)cc2)CCN(Cc2c[nH]c3ccccc23)CC1 | ? | -4% | i | -1% | 9% | · | · | ·
CC(=O)NC(CCc1ccc(Cl)c(Cl)c1)c1cccc(O)c(=O)c1 (stereo not drawn) | ? | · | i | -3% | ? | · | · | ·
O=C(NCC1CCN(Cc2cccc(Cl)c2)CC1)Nc1ccc(Cl)cc1 | ? | -3% | -4% | -2% | ? | ? | ? | ?
C[C@]12CC[C@H](O)C[C@H]1CCC1C2CC[C@]2(C)[C@@H](c3ccc(=O)oc3)C[C@H]3O[C@]132 (stereo partly drawn) | · | · | · | -5% | · | · | · | ·
Oc1ccc(O)c(Cc2nc3ccccc3s2)c1 | 3% | -10% | 5% | -4% | 5% | 30µM* | 24µM* | ?
O=c1[nH]c(=O)n(Cc2ccco2)c(O)c1C=NCc1cccs1 | 1% | 0% | -9% | 10% | 0% | · | · | ·
Cc1nc2ccccc2n1CC(=O)c1ccc(O)c(O)c1 | 11% | 2% | -10% | 2% | 16% | 30µM* | ? | ?
COC(=O)c1c(NC(=O)Cc2cccs2)sc2c1CCCC2 | -17% | ? | -6% | 23% | 28% | ? | ? | ?
